The results in this text go back to PubChem BioAssay (NCI).

Test systems include T-47D breast; BT-549 breast; MDA-MB-435 melanoma; SW-620 colon; MCF7 breast; HCT-116 colon; HCC-2998 colon; KM12 colon.
Assay in all cases: NCI-60 one-dose screen, 48 h (100 = growth as untreated, 0 = no growth, -100 = all killed)
What all share (conditions): 10 µM unless noted

This is part of a sample that, as a whole, favours compounds with a hit. Of some 83,000 tested, about 20% had one in any assay.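 For each line, cells grew in 96-well plates with the test compound present at a single concentration for 48 hours.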 A number with no mark means an inactive call. Activity calls are given as the source filed them. Rule for the calls: active = growth percent below 10; inactive = the rest.

As for `O=C(C[C@@H](C(=O)NCc1cccc(C(F)(F)F)c1)N1C(=O)[C@@H](N2C(=O)OC[C@@H]2c2ccccc2)[C@H]1/C=C/c1ccccc1)NC1CCN(Cc2ccccc2)CC1`, the growth with T-47D breast was 50.8%; in the test with BT-549 breast, 74.2%; with MDA-MB-435 melanoma it was 66.8%; in the test on SW-620 colon, 59.8%; in the test on MCF7 breast, 7.27% (active); in the test on HCT-116 colon, 30.4%. For the same compound, the growth with HCC-2998 colon is 59.9%; in the test on KM12 colon, 59.4%.

For `CNCc1cccc2c1OCCOCCOCCN(C)S(=O)(=O)c1ccc(cc1)-c1cnc(N)c(n1)C(=O)N2`, the growth was 47% in the test on T-47D breast; 55.6% in the test on BT-549 breast; 46.2% in the test on MDA-MB-435 melanoma; 37.8% with SW-620 colon; 42.2% in the test with MCF7 breast; 15.4% with HCT-116 colon. Moreover, the results for the growth in the test on HCC-2998 colon and in the test on KM12 colon were 75.5% and 43.6%, respectively.

`Nc1cccc(-c2nc3sccn3c2-c2ccnc(NCCCNS(=O)(=O)c3ccc(C(F)(F)F)cc3)n2)c1`: the growth was -16.9% (active) with T-47D breast; 0.811% (active) with BT-549 breast; -14.8% (active) in the test with MDA-MB-435 melanoma; 12.7% in the test with SW-620 colon; 2.11% (active) in the test with MCF7 breast; 3.07% (active) in the test with HCT-116 colon. Moreover, the values for the growth with HCC-2998 colon and in the test with KM12 colon were 18.1% and 1.52% (active), respectively.

With `O=C1c2ccccc2-c2nccc3cc(Cl)nc1c23`, the growth was -52.5% (active) with T-47D breast; 58.5% in the test on BT-549 breast; -73.7% (active) in the test on MDA-MB-435 melanoma; -54% (active) in the test with SW-620 colon; -59.5% (active) with MCF7 breast; -91% (active) with HCT-116 colon. Further, the growth was 101% in the test on HCC-2998 colon and 25.7% in the test on KM12 colon.

For `COc1cccc(-n2cc(-c3nc(Nc4cc(C)[nH]n4)c4ccccc4n3)nn2)c1`, the growth is 17.6% in the test with T-47D breast; 49.3% with BT-549 breast; 34% in the test on MDA-MB-435 melanoma; 66.5% with SW-620 colon; 37.6% in the test with MCF7 breast; 41.5% with HCT-116 colon. In addition, the growth with HCC-2998 colon is 44.5%; in the test with KM12 colon, 23%.

As for `Nc1cccc(NC(=O)C(=O)Nc2cccc(N)c2)c1`, the growth in the test with T-47D breast is 105%; in the test on BT-549 breast it was 127%; in the test with MDA-MB-435 melanoma, 102%; with SW-620 colon it was 95.5%; with MCF7 breast it was 100%; in the test with HCT-116 colon it was 80.2%. Also, the growth was 105% with HCC-2998 colon and 98.7% in the test with KM12 colon.

Turning to `COc1cc(OC)c(/C=C/C(=O)c2c(OC)cc(OC)cc2OC)c(OC)c1`, the growth in the test on T-47D breast was 13%; in the test with BT-549 breast, 33.4%; in the test with MDA-MB-435 melanoma, -34.8% (active); with SW-620 colon it was 8.71% (active); in the test on MCF7 breast, 19.5%; in the test on HCT-116 colon, 8.7% (active). The figures for the growth in the test with HCC-2998 colon and in the test on KM12 colon were 30.3% and 9.29% (active), respectively.

Consider `Cc1ccc2c(c1)C(=O)/C(=C/c1ccc(OCC(=O)c3ccccc3)cc1)O2`, for which the growth is 77.8% in the test on T-47D breast; 112% in the test with BT-549 breast; 106% in the test on MDA-MB-435 melanoma; 108% in the test on SW-620 colon; 88.7% in the test with MCF7 breast; 93.4% in the test with HCT-116 colon. For the same compound, the results for the growth with HCC-2998 colon and in the test on KM12 colon were 125% and 101%, respectively.

Take `Cn1cc(-c2ccc(-c3cn(C)c4ncccc34)[nH]2)c2cccnc21`: the growth was -29.1% (active) with T-47D breast; -12% (active) with BT-549 breast; 86.6% with MDA-MB-435 melanoma; 24% with SW-620 colon; 75.2% in the test on MCF7 breast; 67.3% in the test with HCT-116 colon. The growth in the test with HCC-2998 colon is 33.3%; in the test with KM12 colon, 14.6%.

Consider `CCN(CC)c1ccc(/C=C/C2=[N+](C)c3ccccc3C2(C)C)cc1`, for which the growth with T-47D breast is 14%; with BT-549 breast, 0.697% (active); in the test on MDA-MB-435 melanoma, -1.89% (active); in the test with SW-620 colon, 15.4%; in the test on MCF7 breast it was 4.72% (active); in the test with HCT-116 colon it was 13.1%. Further, the growth was 24.1% with HCC-2998 colon and -28% (active) in the test on KM12 colon.

For the compound `O=C(NC(Cc1ccccc1)C(=O)CCl)OCc1ccccc1` (stereo not drawn), the growth is 70.7% in the test with T-47D breast; 41.4% in the test on BT-549 breast; 16.1% in the test on MDA-MB-435 melanoma; 48.4% with SW-620 colon; 29% in the test on MCF7 breast; 45.9% with HCT-116 colon. Further, the growth in the test with HCC-2998 colon was 97.1%; in the test on KM12 colon, 89.1%.

Take `C=CC[N+]1(CC)CCN=C1CCCCCCCCCCCCCCCCC` (stereo not drawn): the growth in the test with T-47D breast is -62.9% (active); with BT-549 breast, -75.9% (active); in the test on MDA-MB-435 melanoma, -85% (active); in the test with SW-620 colon, -89.7% (active); in the test on MCF7 breast it was -81.7% (active); with HCT-116 colon, -100% (active). The growth in the test on HCC-2998 colon was -73.5% (active); in the test on KM12 colon, -97.9% (active).

Regarding `CCN(CC)CCCNc1cccc2c(SCc3ccccc3)ccnc12`, the growth is 103% in the test on T-47D breast; 74.8% with BT-549 breast; -27.9% (active) with MDA-MB-435 melanoma; 55% in the test on SW-620 colon; 98.6% in the test on MCF7 breast; 75% with HCT-116 colon. The growth is 25.4% in the test with HCC-2998 colon and 34% with KM12 colon.

Regarding `COc1ccc(/C=c2/c(=O)[nH]c3nc4sc(C)c(C)c4c(=O)n23)cc1`, the growth in the test on T-47D breast is 92.7%; with BT-549 breast it was 85.1%; with MDA-MB-435 melanoma it was 86.8%; in the test with SW-620 colon, 107%; in the test with MCF7 breast it was 93.6%; in the test with HCT-116 colon, 93.1%. The growth with HCC-2998 colon was 113%; in the test with KM12 colon, 99.2%.

Take `O=C(CN1CCN(c2cc3c(cc2F)c(=O)c(C(=O)O)cn3C2CC2)CC1)Nc1nc(-c2ccccc2)cs1`: the growth in the test with T-47D breast was 72.8%; in the test with BT-549 breast it was 73.7%; in the test on MDA-MB-435 melanoma it was 86.6%; in the test with SW-620 colon, 91.7%; with MCF7 breast, 86.8%; in the test on HCT-116 colon, 81.2%. Also, the growth with HCC-2998 colon was 92.6%; with KM12 colon, 89.6%.

With `O=C1C=CC(=O)c2c1nc1n2CCCC1`, the growth was 86.7% with T-47D breast; 95.2% with BT-549 breast; -68.5% (active) in the test on MDA-MB-435 melanoma; 62.3% in the test on SW-620 colon; 57.8% in the test with MCF7 breast; 91.9% with HCT-116 colon. Further, the results for the growth with HCC-2998 colon and in the test with KM12 colon were 57.6% and 75%, respectively.
